# The supplement of paper PMC4709259
# Where a name gives a salt, the structure may show the parent alone. ± gives the standard deviation.
# System: Jurkat
# Assay: mean cell size (FSC-A) relative to DMSO control (fraction of control); higher = larger cells
# Conditions: 48 h
# How it was run: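 Jurkat cells seeded at 600 cells/µl were incubated 1 h, then exposed for 48h to the Enzo Screen-Well FDA Approved Drug Library v2.0 at 25µM in 0.9% (v/v) final DMSO. Drugs that cut counts below 20% of controls were diluted 10-fold and retested, down to 25nM. Cell count and mean cell size (forward scatter area) were read on an Accuri C6 flow cytometer, relative to solvent-only controls. Plates held 6-12 controls; values are means of 3 biological replicates.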
row,SMILES,mean cell size
1,CC(=O)OCC(=O)[C@@]1(O)CC[C@H]2[C@@H]3CCC4=CC(=O)CC[C@]4(C)[C@@]3(F)[C@@H](O)C[C@@]21C [Fludrocortisone Acetate] (concentration: 25 µM),0.932 ± 0.058
2,COCC1=C(C(=O)OC(C)OC(=O)OC(C)C)N2C(=O)[C@@H](NC(=O)/C(=N\OC)c3csc(N)n3)[C@H]2SC1 (stereo not given in full) [Cefpodoxime Proxetil] (concentration: 25 µM),0.94 ± 0.021
3,Clc1ccc2c(c1)CCc1cccnc1C2=C1CCNCC1 [Desloratadine] (concentration: 25 µM),1 ± 0.05
4,CN(C)CC/C=C1/c2ccccc2COc2ccc(CC(=O)O)cc21 [Olopatadine] (concentration: 25 µM),0.976 ± 0.029
5,C[C@H]1O[C@@H](O[C@H]2[C@@H](O)C[C@H](O[C@H]3[C@@H](O)C[C@H](O[C@H]4CC[C@@]5(C)[C@H](CC[C@@H]6[C@@H]5C[C@@H](O)[C@]5(C)[C@@H](C7=CC(=O)OC7)CC[C@]65O)C4)O[C@@H]3C)O[C@@H]2C)C[C@H](O)[C@@H]1O [Digoxin] (concentration: 25 nM),0.91 ± 0.065
6,C[C@H](CS)C(=O)N1CCC[C@H]1C(=O)O [Captopril] (concentration: 25 µM),0.951 ± 0.029
7,CO[C@H]1O[C@@H]2O[C@@]3(C)CC[C@H]4[C@H](C)CC[C@@H]([C@H]1C)[C@@]24OO3 [Artemether] (concentration: 25 µM),0.912 ± 0.047
8,Cc1ccnc2c1NC(=O)c1cccnc1N2C1CC1 [Nevirapine] (concentration: 25 µM),0.924 ± 0.051
9,CCc1cc(C(N)=S)ccn1 [Ethionamide] (concentration: 25 µM),1.05 ± 0.03
10,Nc1nc(Cl)nc2c1ncn2[C@@H]1O[C@H](CO)[C@@H](O)[C@@H]1F [Clofarabine] (concentration: 25 nM),1.18 ± 0.048
11,CN1CCCC(n2nc(Cc3ccc(Cl)cc3)c3ccccc3c2=O)CC1 (stereo not given) [Azelastine·HCl] (concentration: 25 µM),0.923 ± 0.037
12,C[C@]12CCC(=O)C=C1[C@@H]1C[C@@H]1[C@H]1[C@@H]3[C@@H]4C[C@@H]4[C@@]4(CCC(=O)O4)[C@@]3(C)CC[C@@H]12 [Drospirenone] (concentration: 25 µM),0.962 ± 0.03
13,CC(=O)N1CCN(c2ccc(OCC3COC(Cn4ccnc4)(c4ccc(Cl)cc4Cl)O3)cc2)CC1 (stereo not given) [Ketoconazole] (concentration: 25 µM),0.84 ± 0.013
14,CN(Cc1ccc(C(C)(C)C)cc1)Cc1cccc2ccccc12 [Butenafine·HCl] (concentration: 25 µM),0.97 ± 0.031
15,COCCCC/C(=N\OCCN)c1ccc(C(F)(F)F)cc1 [Fluvoxamine Maleate] (concentration: 25 µM),0.973 ± 0.046
16,CN(CCOc1ccc(CC2SC(=O)NC2=O)cc1)c1ccccn1 (stereo not given) [Rosiglitazone] (concentration: 25 µM),0.996 ± 0.063
17,CC[C@]1(O)C[C@H]2CN(CCc3c([nH]c4ccccc34)[C@@](C(=O)OC)(c3cc4c(cc3OC)N(C=O)[C@H]3[C@@](O)(C(=O)OC)[C@H](OC(C)=O)[C@]5(CC)C=CCN6CC[C@]43[C@@H]65)C2)C1 [Vincristine Sulfate] (concentration: 25 nM),0.985 ± 0.011
18,Cn1c(=O)c2nc[nH]c2n(C)c1=O [Theophylline] (concentration: 25 µM),0.947 ± 0.041
19,COCCCOc1ccnc(C[S+]([O-])c2nc3ccccc3[nH]2)c1C (stereo not given) [Rabeprazole·Na] (concentration: 25 µM),0.923 ± 0.02
20,C[C@](N)(Cc1ccc(O)c(O)c1)C(=O)O [Methyldopa Sesquihydrate (L-Α-Methyl-Dopa Sesquihyrate)] (concentration: 25 µM),0.958 ± 0.027

row,SMILES,mean cell size
1,Cc1onc(-c2ccccc2Cl)c1C(=O)N[C@@H]1C(=O)N2[C@@H]1SC(C)(C)[C@@H]2C(=O)O [Cloxacillin·Na] (concentration: 25 µM),0.99 ± 0.031
2,O=C(O[C@@H]1C[C@@H]2C[C@H]3C[C@H](C1)N2CC3=O)c1c[nH]c2ccccc12 [Dolasetron] (concentration: 25 µM),0.921 ± 0.029
3,CN1CCc2cccc3c2[C@H]1Cc1ccc(O)c(O)c1-3 [Apomorphine·HCl Hemihydrate] (concentration: 2.5 µM),1.031 ± 0.0071
4,COc1ccc(C[C@@H]2c3cc(OC)c(OC)cc3CC[N@+]2(C)CCC(=O)OCCCCCOC(=O)CC[N@@+]2(C)CCc3cc(OC)c(OC)cc3[C@H]2Cc2ccc(OC)c(OC)c2)cc1OC [Cisatracurium Besylate] (concentration: 25 µM),1.004 ± 0.009
5,NC(=O)c1cn(Cc2c(F)cccc2F)nn1 [Rufinamide] (concentration: 25 µM),0.968 ± 0.042
6,O=c1n(CCCN2CCN(c3cccc(Cl)c3)CC2)nc2ccccn12 [Trazodone·HCl] (concentration: 25 µM),0.967 ± 0.045
7,CC[C@@H]1/C=C(\C)C[C@H](C)C[C@H](OC)[C@H]2O[C@@](O)(C(=O)C(=O)N3CCCC[C@H]3C(=O)O[C@H](/C(C)=C/[C@@H]3CC[C@H](Cl)[C@H](OC)C3)[C@H](C)[C@@H](O)CC1=O)[C@H](C)C[C@@H]2OC [Pimecrolimus] (concentration: 25 µM),0.822 ± 0.021
8,CC(C)(C)NC(=O)[C@@H]1CN(Cc2cccnc2)CCN1C[C@@H](O)C[C@@H](Cc1ccccc1)C(=O)N[C@H]1c2ccccc2C[C@H]1O [Indinavir] (concentration: 25 µM),0.93 ± 0.056
9,O=C(O)C1(C(=O)O)CCC1.[NH2-].[NH2-].[Pt+2] [Carboplatin] (concentration: 25 µM),1.08 ± 0.016
10,CCC(C)(C)C(=O)O[C@H]1C[C@@H](C)C=C2C=C[C@H](C)[C@H](CC[C@@H]3C[C@@H](O)CC(=O)O3)[C@H]21 [Simvastatin] (concentration: 25 µM),1.05 ± 0.054
11,C[C@@H](O[C@H]1OCCN(Cc2n[nH]c(=O)[nH]2)[C@H]1c1ccc(F)cc1)c1cc(C(F)(F)F)cc(C(F)(F)F)c1 [Aprepitant] (concentration: 2.5 µM),1.08 ± 0.022
12,CC(C)/N=c1\cc2n(-c3ccc(Cl)cc3)c3ccccc3nc-2cc1Nc1ccc(Cl)cc1 [Clofazimine] (concentration: 2.5 µM),0.952 ± 0.03
13,OC(CCN1CCCCC1)(c1ccccc1)C1CCCCC1 (stereo not given) [Trihexyphenidyl·HCl] (concentration: 25 µM),1.04 ± 0.031
14,C[C@]12C=CC(=O)N[C@@H]1CC[C@@H]1[C@@H]2CC[C@]2(C)[C@@H](C(=O)Nc3cc(C(F)(F)F)ccc3C(F)(F)F)CC[C@@H]12 [Dutasteride] (concentration: 25 µM),0.983 ± 0.052
15,COC(=O)CCc1ccc(OCC(O)CNC(C)C)cc1 (stereo not given) [Esmolol] (concentration: 25 µM),0.9278 ± 0.0077
16,Nc1c(CC(=O)O)cccc1C(=O)c1ccc(Br)cc1 [Bromfenac] (concentration: 25 µM),0.938 ± 0.018
17,CCCNC(C)C(=O)Nc1ccccc1C (stereo not given) [Prilocaine·HCl] (concentration: 25 µM),1 ± 0.022
18,C[C@H](N)[C@H](O)c1cccc(O)c1 [Metaraminol Bitartrate] (concentration: 25 µM),1.04 ± 0.058
19,Oc1ccc(C2CNCCc3c2cc(O)c(O)c3Cl)cc1 (stereo not given) [Fenoldopam Mesylate] (concentration: 25 µM),0.886 ± 0.059
20,O=C1CC2(CCCC2)CC(=O)N1CCCCN1CCN(c2ncccn2)CC1 [Buspirone·HCl] (concentration: 25 µM),0.9275 ± 0.0078
